Where “and” joins values, the source holds several entries; their conditions need not be identical. Identical values can stand only once. Among all 5,500 compounds or so, about 2,000 (36%) were called active. Inconclusive results (about 18%) are left out. Rule as the data show it: active = normalized growth mostly below about 0.91 (no sharp cut-off); inconclusive = no clear call, values can overlap the other calls; inactive = mostly above about 0.92. Some of the results follow.
Assay: chemical genetic growth profiling, strain panel (AID 1159580);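 also: tested at 20 µM; growth read once vehicle control cultures reached saturation at 30 °C; 1 = growth at the plate median or of vehicle wells; lower values mean less growth of the strain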
Settings: S. cerevisiae deletion strains, growth OD

Measured: normalized growth

COc1c(O)cc2c(c1O)[C@H]1O[C@H](CO)[C@@H](O)[C@H](O)[C@@H]1OC2=O
inactive: locus YAL021C, strain ccr4, active compounds read low 1.03 | locus YAL026C, strain drs2, active compounds read low 1.02 | locus YAL030W, strain snc1, active compounds read low 1.02 | locus YBL061C, strain skt5, active compounds read low 1.03 | locus YBR009C, strain hhf1, active compounds read low 1.02 | locus YBR021W, strain FUR4, active compounds read low 0.961 | locus YBR023C, strain chs3, active compounds read low 1.03 | locus YBR171W, strain sec66, active compounds read low 1.02 | locus YBR229C, strain ROT2, active compounds read low 0.993 | locus YBR231C, strain swc5, active compounds read low 1.02 | locus YBR279W, strain paf1, active compounds read low 1.02 | locus YCL011C, strain gbp2, active compounds read low 1.02 | locus YCL016C, strain dcc1, active compounds read low 1.04 | locus YCL029C, strain bik1, active compounds read low 0.998 | locus YCL061C, strain MRC1, active compounds read low 1.02 | locus YCL069W, strain vba3, active compounds read low 1.02 | locus YCR088W, strain abp1, active compounds read low 1.02 | locus YDL005C, strain med2, active compounds read low 1.03 | locus YDL035C, strain GPR1, active compounds read low 1.02 | locus YDL040C, strain nat1, active compounds read low 1.02 | locus YDL074C, strain BRE1, active compounds read low 0.992 | locus YDL101C, strain DUN1, active compounds read low 0.985 | locus YDL185W, strain tfp1, active compounds read low 1.02 | locus YDL192W, strain arf1, active compounds read low 0.983 | locus YDR001C, strain nth1, active compounds read low 1.02 | locus YDR069C, strain doa4, active compounds read low 1.03 | locus YDR101C, strain arx1, active compounds read low 1.01 | locus YDR137W, strain rgp1, active compounds read low 1.05 | locus YDR150W, strain NUM1, active compounds read low 0.98 | locus YDR159W, strain sac3, active compounds read low 1 | locus YDR162C, strain NBP2, active compounds read low 0.988 | locus YDR195W, strain ref2 1 | locus YDR297W, strain sur2, active compounds read low 1.02 | locus YDR318W, strain mcm21, active compounds read low 1.01 | locus YDR334W, strain swr1, active compounds read low 1.02 | locus YDR335W, strain msn5, active compounds read low 1.02 | locus YDR388W, active compounds read low 0.996 | locus YDR392W, strain spt3, active compounds read low 0.966 | locus YDR502C, strain sam2, active compounds read low 1 | locus YEL003W, strain gim4, active compounds read low 1.02 | locus YEL037C, strain rad23, active compounds read low 1.02 | locus YEL061C, strain CIN8 (second series), active compounds read low 1.02 | locus YEL061C, strain CIN8, active compounds read low 0.962 | locus YER015W, strain faa2, active compounds read low 1.01 | locus YER016W, strain bim1, active compounds read low 1.02 | locus YER110C, active compounds read low 1.01 | locus YER111C, strain swi4, active compounds read low 1.01 | locus YER155C, strain BEM2 (second series), active compounds read low 1 | locus YER155C, strain BEM2, active compounds read low 0.996 | locus YER167W, strain BCK2, active compounds read low 0.973 | locus YFR010W, strain ubp6, active compounds read low 1.02 | locus YGL078C, strain dbp3, active compounds read low 1.03 | locus YGL086W, strain mad1, active compounds read low 0.991 | locus YGL167C, strain pmr1, active compounds read low 1.02 | locus YGL173C, strain kem1, active compounds read low 1.01 | locus YGL227W, strain vid30, active compounds read low 1.02 | locus YGL240W, strain doc1, active compounds read low 1.01 | locus YGL248W, strain PDE1, active compounds read low 1 | locus YGL253W, strain hxk2, active compounds read low 1.02 | locus YGR135W, strain pre9, active compounds read low 0.995 | locus YGR252W, strain gcn5, active compounds read low 0.991 | locus YHR013C, strain ard1, active compounds read low 1.02 | locus YHR027C, strain rpn1, active compounds read low 1.01 | locus YHR030C, strain SLT2, active compounds read low 1.01 and 0.959 | locus YHR079C, strain IRE1 (second series), active compounds read low 1.01 | locus YHR079C, strain IRE1, active compounds read low 0.987 | locus YHR094C, strain hxt1, active compounds read low 0.996 | locus YHR129C, strain ARP1, active compounds read low 0.988 | locus YHR142W, strain chs7, active compounds read low 1.05 | locus YHR200W, strain rpn10, active compounds read low 1 | locus YIL066C, strain RNR3, active compounds read low 0.986 | locus YIL073C, strain SPO22, active compounds read low 1.05 | locus YIL125W, strain kgd1, active compounds read low 1.01 | locus YIR030C, strain dcg1, active compounds read low 1 | locus YJL092W, strain hpr5, active compounds read low 1.02 | locus YJL095W, strain BCK1 (second series), active compounds read low 1.03 | locus YJL095W, strain BCK1, active compounds read low 0.811 and 0.98 | locus YJL115W, strain asf1, active compounds read low 1.01 | locus YJL129C, strain trk1, active compounds read low 1.04 | locus YJL134W, strain LCB3, active compounds read low 0.998 | locus YJL154C, strain vps35, active compounds read low 1.01 | locus YJL164C, strain tpk1, active compounds read low 1.02 | locus YJL166W, strain qcr8, active compounds read low 1.03 | locus YJL168C, strain set2, active compounds read low 1 | locus YJL187C, strain SWE1 (second series), active compounds read low 0.969 | locus YJL187C, strain SWE1, active compounds read low 1.03 | locus YJR043C, strain POL32, active compounds read low 0.997 | locus YJR066W, strain TOR1, active compounds read low 0.934 | locus YJR075W, strain HOC1, active compounds read low 1

From PubChem BioAssay AID1159580 (chemical genetic matrix, 2015)
